38 compounds from PubChem BioAssay (NCI) can be followed below.

Molecules are shown by their SMILES. Compounds without any hit were thinned out: in the full panel of roughly 83,000, 20% have a hit.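 96-well plates, one dose, 48 hours. Percent growth reported; active if below 10.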 Values without a mark were called inactive. Active and inactive are the calls of the source.

This assay deals with MCF7 breast. Description: NCI-60 one-dose screen, 48 h (100 = growth as untreated, 0 = no growth, -100 = all killed). The settings on record: 10 µM unless noted.
Take `C[C@H]1[C@H]2[C@H]3CC[C@@H]4[C@@]5(C)C/C(=C/c6ccco6)C(=O)C(C)(C)[C@@H]5CC[C@@]4(C)[C@]3(C)CC[C@]23CO[C@]1(C)[C@@H](C(=O)/C=C\c1ccco1)C3`: the growth was 88.8%.
On to `O=C(CCCCCCN1CC(=O)N2[C@@H](c3ccccc3Cl)c3[nH]c4ccccc4c3C[C@H]2C1=O)NO`, for which the growth is 44%.
The same measure for `O=C(Nc1cccc(C(F)(F)F)c1)Nc1cccc(C(F)(F)F)c1`: 5.26% (active); for `CC1=C([Se]CC(OC(=O)CC[Se]c2ccccc2)C(=O)NCCCCCC(=O)OCc2ccccc2)C(=O)c2ccccc2C1=O` (stereo not drawn): 30.2%; for `CCCCNC(=O)Oc1ccc2c(=O)c3sc4c(=O)c5ccccc5c(=O)c4c3c(=O)c2c1`: -59.2% (active).
The value for `C=C1C(=O)O[C@H]2[C@H]1CC/C(COC(=O)C(=O)c1c[nH]c3ccc(OC)cc13)=C\CC[C@@]1(C)O[C@@H]21` was -30.1% (active); that for `O=c1[nH]nc(-c2ccccc2)c2c(-c3ccccc3)onc12` was 25.6%; that for `COc1cc(-c2nn(-c3ccccc3)cc2-c2ccnc(NCCNS(=O)(=O)c3ccc(Cl)cc3)n2)ccc1Cl` was 18%.
The value for `CCCCn1c(=O)c2c(nc(NCCc3ccc(O)c(O)c3)n2CCC)n(CCCC)c1=O` was 65%; that for `S=C(c1ccc2c(c1)OCO2)N1CCN(c2ccccc2Cl)CC1` was 103%.
`CC1=NOC(=O)/C1=C\c1ccc(O)cc1`: the growth is 94.6%.
The same measure for `O=[N+]([O-])c1ccc(N2c3ccncc3Sc3ccncc32)cc1`: 101%; for `C=CCNc1nc(NN2C(=O)c3cccc4cccc(c34)C2=O)nc(-n2cnc3ccccc32)n1`: 55.1%.
Consider `Nc1ccc2c(c1)c(N)nn2C(=O)Nc1ccc(Cc2ccccc2)cc1`, for which the growth is 64.3%.
Regarding `COC(=O)c1ccc(CSc2nnc(-c3c(C)nc4ccc(C)cn34)o2)cc1`, the growth was 85.9%.
With `Cc1cc(O)c(C2=NN(c3ccc(S(N)(=O)=O)cc3)C(c3ccccc3Cl)C2)cc1Cl` (stereo not drawn), the growth was 0.899% (active).
The value for `Cc1ccc(Cc2cnc(NC(=O)c3ccc4noc(-c5ccccc5)c4c3)s2)cc1` was 69.8%; that for `Cn1cc(-c2csc(-c3cccc(F)c3)n2)c2cccnc21` was -62% [100 µM] (active).
Consider `COc1c(CCC[P+](c2ccccc2)(c2ccccc2)c2ccccc2)cc2c(c1OC)OCO2`, for which the growth was 2.19% (active).
The same measure for `Cc1ccc(Nc2nc(N)nc(CSCC(=O)NN)n2)cc1`: 94.3%; for `O=C(N/N=C/c1ccncc1)c1ccc(C(F)(F)F)nc1Nc1cccc(C(F)(F)F)c1`: -14.5% (active).
The value for `COc1cc2c(cc1-c1c(C)noc1C)ncc1nc(C3CCC(F)(F)CC3)n(C3CCC(OC(F)F)CC3)c12` (stereo not drawn) was 26.2%; that for `O=c1[nH][n+](-c2ccc(Cl)cc2)no1` was 58.4%; that for `O=C(CCc1nnc(CN(c2ccccc2)c2ccccc2)o1)c1nc2ccccc2[nH]1` was 76%.
The value for `Cc1cccc(Cc2cnc(NC(=O)c3ccc4nnsc4c3)s2)c1` was 95%.
Take `Cc1ccc(C(=O)COc2cccc(/C=C3\Oc4ccccc4C3=O)c2)cc1`: the growth is 116%.
The same measure for `CN(C)CCC=C1c2ccccc2C(C)(C)c2ccccc21`: 81.2%; for `COc1cc(C2CC(c3cc(OC)c(OCCCOc4ccc(-n5c(/C=C/c6ccccc6)nc6ccccc6c5=O)cc4)c(OC)c3)=NO2)cc(OC)c1OC` (stereo not drawn): 97.4%.
In the case of `CS(=O)c1cccc(-c2ccc3nc(N)n(-c4ccc(C(F)(F)F)cc4)c(=O)c3c2)c1` (stereo not drawn), the growth was 104%.
The same measure for `CC(C)(C)C(CCc1ccc(Cl)cc1)N1CCN(C2CCCCC2)CC1` (stereo not drawn): 31.6%; for `CNC(=O)CCN1CCN(CC/C=C2\c3ccccc3Sc3ccc(Cl)cc32)CC1`: 73.2%.
The same measure for `O=c1ssc(Cl)c1-c1ccccc1`: 89.3%; for `O=C1CC(N2C(=O)/C(=C/C(Cl)=C\c3ccc([N+](=O)[O-])cc3)SC2=S)C(=O)N1c1ccc(O)cc1` (stereo not drawn): -11.6% (active); for `COC(=O)CCC1=C(C)C2=NC1=CC1=NC(=CC3=NC(=Cc4[nH]c(/c(=C(/C)O)c4C)=C2)C(C(C)=O)=C3C)C(C)=C1CCC(=O)OC`: 98.2%.
Consider `CC1SC(c2ccc(OCc3ccccc3)cc2)N(NC(=O)C(O)(c2ccccc2)c2ccccc2)C1=O` (stereo not drawn), for which the growth was 35.7%.
The value for `N#CC1=C(NC=O)Oc2c(ccc3ccccc23)C1c1ccccc1` (stereo not drawn) was 17.5%.
The value for `O=C(Cc1ccc(F)c(F)c1)Nc1cc(C2(C(F)(F)F)CC2)nn1Cc1ccccc1` was -7.28% (active); that for `CCN(CC)CCN1CC(O)=C(c2nc(-c3ccc(Cl)cc3)cs2)C1=N` was 10.1%.
